Assay [1] is described as follows: StAR promoter reporter inhibitors, counter-screen for LRH-1 inverse agonist project, cell-based, luminescence, high throughput (AID 651611; in the data active means inhibition above about 28%). Conditions: StAR promoter luciferase reporter counterscreen, at 3.6 µM, hits give high values.
Assay [2] addresses Nuclear receptor subfamily 5 group A member 2 (Homo sapiens) (UniProt O00482). Description: NR5A2 activity suppression in reporter cells – cell-based, luminescence, confirmation (AID 651613; in the data active means inhibition above about 42%;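 further: HEK293T cells co-transfected with LRH-1 and StAR promoter luciferase reporter; 0% = vehicle wells and 100% = parental cells lacking receptor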). Conditions: cell-based LRH-1 luciferase reporter, inverse agonism; at 3.6 µM; hits give high values. In general terms: Reporter assays use an easily measured gene product as a stand-in for the process of interest.

Assay [3] concerns the target Steroidogenic factor 1 (Homo sapiens) (UniProt Q13285). Description: inverse agonism at SF1 nuclear receptor – cell-based, luminescence, high throughput, counter-screen for LRH-1 inverse agonist project (AID 651614).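 Further: cells cotransfected with StAR promoter reporter and SF1 expression vector; 0% = vehicle on cells with receptor and 100% = vehicle on cells lacking receptor.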 Conditions: cell-based SF1 luciferase reporter, at 3.6 µM, hits give high values.
Assay [4] in a line: compounds suppressing VP16-driven luciferase signal – cell-based, luminescence, high throughput, counter-screen for LRH-1 inverse agonist project (AID 651615; in the data active means inhibition above about 33%). Conditions: Gal4-VP16 luciferase reporter cells, at 3.6 µM, hits give high values. A general note: A counterscreen serves to expose hits that act by an unwanted route or on another target.

Unmarked numbers belong to inactive results. Activity calls are given as the source filed them. Unless noted, no stated cut-off is given here; in the data, active means inhibition above about 44%; inactive means the rest.

Chain of Steroidogenic factor 1 (Homo sapiens) (Q13285 whole entry, looked up, the tested form may be a part): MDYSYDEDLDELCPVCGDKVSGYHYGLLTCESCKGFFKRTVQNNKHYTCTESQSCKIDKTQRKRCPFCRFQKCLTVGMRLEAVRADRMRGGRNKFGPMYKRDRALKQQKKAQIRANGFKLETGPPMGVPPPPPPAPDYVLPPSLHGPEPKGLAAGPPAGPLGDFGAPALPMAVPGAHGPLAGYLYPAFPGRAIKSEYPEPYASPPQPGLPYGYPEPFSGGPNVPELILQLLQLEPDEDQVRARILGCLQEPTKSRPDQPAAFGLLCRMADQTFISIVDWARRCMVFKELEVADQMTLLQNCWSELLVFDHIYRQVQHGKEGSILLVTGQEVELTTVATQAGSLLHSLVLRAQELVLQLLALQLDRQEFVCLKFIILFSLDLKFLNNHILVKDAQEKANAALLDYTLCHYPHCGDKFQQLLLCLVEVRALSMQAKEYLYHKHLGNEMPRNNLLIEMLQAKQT
Chain of Nuclear receptor subfamily 5 group A member 2 (Homo sapiens) (O00482 whole entry, looked up): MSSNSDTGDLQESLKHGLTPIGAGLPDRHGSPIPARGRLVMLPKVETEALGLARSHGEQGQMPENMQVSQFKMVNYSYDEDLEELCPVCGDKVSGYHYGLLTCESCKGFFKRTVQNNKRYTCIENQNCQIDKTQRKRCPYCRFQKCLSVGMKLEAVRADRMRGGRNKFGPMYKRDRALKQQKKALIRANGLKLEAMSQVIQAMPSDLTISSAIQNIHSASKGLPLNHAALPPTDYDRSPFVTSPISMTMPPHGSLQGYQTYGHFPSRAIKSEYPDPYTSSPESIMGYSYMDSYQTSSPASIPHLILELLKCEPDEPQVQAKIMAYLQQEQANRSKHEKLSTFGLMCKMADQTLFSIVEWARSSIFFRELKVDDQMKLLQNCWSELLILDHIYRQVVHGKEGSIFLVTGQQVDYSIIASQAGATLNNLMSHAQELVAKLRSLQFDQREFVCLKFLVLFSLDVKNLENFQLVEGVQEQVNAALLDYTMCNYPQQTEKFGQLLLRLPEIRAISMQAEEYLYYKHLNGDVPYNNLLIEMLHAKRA

With `O=C(N/N=C/c1ccc(Sc2ccccn2)o1)c1cccc([N+](=O)[O-])c1`, the inhibition (as a rule, the drop in the measured response relative to a control, in per cent) in assay [1] was -2.81%; in assay [2] it was 44.3% (active); in assay [3], 40%; in assay [4], 10.4%.

Take `COc1ccccc1N1CCN(C(=O)C2c3ccccc3Oc3ccccc32)CC1`: the inhibition in assay [1] is 34.4% (active); in assay [2], 26%; in assay [3] it was 33.4%; in assay [4], 39.4% (active).

As for `COCCn1c(SCC(=O)Nc2ccc(C(C)=O)cc2)nnc1-c1ccco1`, the inhibition is 14.8% in assay [1], 43.4% (active) in assay [2], 37.4% in assay [3] and -1.99% in assay [4].

For `CCc1cc(=O)oc2c(C)c(OCC(=O)NCCCN3CCOCC3)ccc12`, the inhibition is 3.94% in assay [1], 48.7% (active) in assay [2], 42.6% in assay [3] and 2.03% in assay [4].

As to `CC(C)NC(=O)CN1CCN(C(=O)CCl)CC1`, the inhibition in assay [1] was 1.19%; in assay [2] it was 52.8% (active); in assay [3] it was 27.2%; in assay [4] it was 7.31%.

As for `Cn1c(=O)n(C)c2cc(NC(=O)CSc3nnc(-c4ccccc4O)n3-c3ccccc3)ccc21`, the inhibition in assay [1] is 30.1% (active); in assay [2], 58.8% (active); in assay [3], 54.8% (active); in assay [4], -42.1%.

Take `O=C(CSc1ncnc2c1cnn2-c1ccccc1)Nc1ccc2c(c1)OCO2`: the inhibition in assay [1] was 11%; in assay [2], 55.6% (active); in assay [3] it was 48.5% (active); in assay [4], -7.58%.

As for `CN1CC(=O)N(CC(=O)Nc2ccc(N3CCOCC3)cc2)C1=O`, the inhibition in assay [1] is 18.7%; in assay [2] it was 63.9% (active); in assay [3], 65.2% (active); in assay [4], -10.9%.

With `Oc1c(Cl)cc(CN2CCOCC2)c2cccnc12`, the inhibition was 4.86% in assay [1], 18.4% in assay [2], 6.83% in assay [3] and -5.55% in assay [4].

As for `CCN(CC)C1Oc2cc3c(cc2C(c2cccc(OC)c2O)C1C)OCO3` (stereo unspecified), the inhibition in assay [1] was 23.9%; in assay [2], 53.1% (active); in assay [3], 72% (active); in assay [4] it was 15.5%.

In the case of `O=C(COC(=O)C1CC(=O)N(Cc2ccccc2)C1)Nc1ccc2c(c1)OCO2` (stereo unspecified), the inhibition in assay [1] was 6.45%; in assay [2] it was 50.9% (active); in assay [3], 54.8% (active); in assay [4] it was -9.97%.

For `CC(=O)Nc1ncc(Cc2cc(Cl)ccc2Cl)s1`, the inhibition in assay [1] was 11.1%; in assay [2] it was 50.2% (active); in assay [3], 46.7% (active); in assay [4], 2.54%.

`CC(Oc1ccc(S(=O)(=O)N2CCCC2)cc1[N+](=O)[O-])C(=O)NC(C)c1ccccc1` (stereo unspecified): the inhibition is 4.94% in assay [1], 52.3% (active) in assay [2], 50.8% (active) in assay [3] and 1.83% in assay [4].

With `O=C1C=C(N2CCCCCC2)C2(CCCCC2)O1`, the inhibition was 4.6% in assay [1], 58.5% (active) in assay [2], 55% (active) in assay [3] and -9.31% in assay [4].

`O=C(COC(=O)Cc1ccccc1[N+](=O)[O-])NCc1ccc(Cl)cc1`: the inhibition in assay [1] was 11.3%; in assay [2] it was 37.2%; in assay [3] it was 34.4%; in assay [4], -5.74%.

For `COc1ccc(Oc2ccc(NC(=O)c3ccccc3C)cc2)cc1`, the inhibition in assay [1] is 8.67%; in assay [2] it was 38.8%; in assay [3], 40.1%; in assay [4], -18.1%.

In the case of `NNC(=O)C(Cc1ccc(O)cc1)N1Cc2ccccc2C1=O` (stereo unspecified), the inhibition in assay [1] was -1.94%; in assay [2] it was 20.6%; in assay [3], 29.4%; in assay [4], 1.55%.

For the molecule `COc1ccc(CCNC(=O)CSc2ccc(NC(C)=O)cc2)cc1OC`, the inhibition was 9.56% in assay [1], 53.8% (active) in assay [2], 53.4% (active) in assay [3] and -3.78% in assay [4].

Consider `Cc1nn(CC(=O)NCCC2=CCCCC2)c(C)c1[N+](=O)[O-]`, for which the inhibition in assay [1] is 17.5%; in assay [2] it was 48.9% (active); in assay [3], 41.5%; in assay [4] it was -0.8%.

For `CCOC(=O)c1cnc(-n2nc(C)cc2C)nc1NC1CCCC1`, the inhibition is 0.01% in assay [1], 56.9% (active) in assay [2], 52.4% (active) in assay [3] and 9.25% in assay [4].

In the case of `Cc1c(C(=O)Nc2ccc(Cc3ccncc3)cc2)cccc1[N+](=O)[O-]`, the inhibition in assay [1] was -10.9%; in assay [2] it was 56.2% (active); in assay [3] it was 49.9% (active); in assay [4], 19.6%.

With `CCCc1nnc2n1N=C(c1ccc(OC)c(OC)c1)CS2`, the inhibition in assay [1] was 4.71%; in assay [2], 38.7%; in assay [3] it was 26.3%; in assay [4] it was -24.8%.

In the case of `O=C1CCN(CCCN2CCC(=O)N(Cc3ccccc3)C2=S)C(=S)N1Cc1ccccc1`, the inhibition is -8.81% in assay [1], 27.2% in assay [2], 28.5% in assay [3] and -0.72% in assay [4].

As for `Nc1nc(-c2ccccc2)c(CCCOc2ccc(NC(=O)CBr)cc2)c(=O)[nH]1`, the inhibition in assay [1] is 15.7%; in assay [2], 61.6% (active); in assay [3], 48.9% (active); in assay [4], -15.6%.
